Results filed as inconclusive are left out. A call without a number means that no potency is given here. Unmarked numbers belong to inactive results. The source made the active and inactive calls. The call rests on the fitted dose curve; in most records, active means well fitted inhibition curve with a large enough effect in the repeat runs; inconclusive means weak or mixed curves, or effect the other way; inactive means no such curve, though single readings can be large or run the other way.
target: Nuclear receptor subfamily 1 group I member 3 (Homo sapiens) (UniProt Q14994); test: qHTS assay to identify small molecule antagonists of the constitutive androstane receptor (CAR) signaling pathway (AID 1224838); conditions: HepG2-CYP2B6-hCAR luciferase, CITCO-stimulated, 24 h; series mostly up to 92.4 µM;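 further: HepG2 cells stably expressing hCAR with CYP2B6 luciferase reporter stimulated by CITCO; nearly all actives have a fitted effect of over 40% in size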
Description: U.S. Tox21 Program National Center for Advancing Translational Sciences [NCATS] NIH Chemical Genomics Center [NCGC] U.S. Environmental Protection Agency [EPA] National Institutes of Environmental Health Sciences [NIEHS] National Toxicology Program [NTP] U.S. Food and Drug Administration [FDA] Tox21 Assay Overview: The constitutive androstane receptor (CAR) is a nuclear receptor which regulates multiple drug metabolizing enzymes (DMEs) and transporters. Activating CAR will generally increase the transcription and subsequent translation of CYP2B6 and CYP3A4. These two DMEs represent about 50% of the drug metabolizing potential in the body. When CAR is deactivated, the metabolizing potential in the body will decrease, subsequently increasing the toxicity in the body or lowering the therapeutic potential of a pro-drug. Recently, there have also been studies performed indicating CARs role in energy metabolism and cancer therapy. Therefore, inhibiting CARs activity could have a potential effect on diabetes and cancer. Identifying environmental toxins and compounds which modulate CAR, through the use of the Tox21 10K compound collection, will be an important step in determining the toxicity and potential therapeutic effects these factors will have on the human body.
Tox21 Assay Protocol Summary: A double-stable (hCAR and CYP2B6-2.2kb) transfected cell line, derived from human hepatoma (HepG2) cells, was utilized for the duration of the quantitative high-throughput screens. The HepG2-CYP2B6-hCAR cells suspended in DMEM culture medium supplemented with 10% FBS, 5 ug/mL blasticidin, 0.5 mg/mL geneticin, 100 U/mL penicillin and 100 ug/mL streptomycin were dispensed at 2500 cells/4 uL/well in 1536-well white solid bottom plates using a Multidrop Combi. After the assay plates were incubated at 37 C/5% CO2 for 4 hrs, 23 nL of compounds at 15 concentrations (from 5-48 columns) or positive control (from 1 to 4 columns) were transferred to the assay plates using a Pintool station. One uL of CITCO, was added using a Flying Reagent Dispenser to generate a final concentration of 50 nM CITCO inside each well. After a 24 hr incubation period at 37 C/5% CO2, four uL of ONE-Glo reagent was added into the assay plates using a Flying Reagent Dispenser. After a 30 min incubation period at room temperature, the luminescence intensity in the assay plates was measured using a ViewLux plate reader.

Chain of Nuclear receptor subfamily 1 group I member 3 (Homo sapiens) (Q14994 whole entry, looked up): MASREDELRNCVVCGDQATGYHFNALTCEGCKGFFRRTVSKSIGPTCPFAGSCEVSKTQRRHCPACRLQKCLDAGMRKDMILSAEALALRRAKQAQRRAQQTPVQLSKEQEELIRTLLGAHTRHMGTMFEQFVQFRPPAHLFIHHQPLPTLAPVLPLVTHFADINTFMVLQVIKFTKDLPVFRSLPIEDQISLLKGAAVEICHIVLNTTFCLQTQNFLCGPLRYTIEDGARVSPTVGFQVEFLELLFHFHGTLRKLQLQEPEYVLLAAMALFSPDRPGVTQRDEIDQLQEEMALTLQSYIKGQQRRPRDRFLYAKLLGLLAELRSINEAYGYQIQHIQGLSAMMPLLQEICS

Structure (SMILES) | Potency | activity, negative = inhibition
O=C(O)C(Cl)Br (stereo not given) | inactive | 
CCc1cc(OC)c(C[C@H](C)N)cc1OC | inactive | 
CCCCCCCC(=O)Cl | inactive | 
COc1cc(CC(C)N)cc(OC)c1OC (stereo not given) | inactive | 
CN(CCO)CCO | inactive | 
NNC(N)=O | inactive | 
Cc1ccc(-c2nc3ccc(C)cn3c2CC(=O)N(C)C)cc1 | inactive | 
C#CC(C)(C)O | inactive | 
BrCC1CO1 (stereo not given) | inactive | 
Oc1ccc(Cc2ccc(O)cc2)cc1 | inactive | 
O=C(CCl)NCO | inactive | 
CCC(=O)c1ccc(Cl)cc1 | inactive | 
C=C(C)[C@H]1CN[C@H](C(=O)O)[C@H]1CC(=O)O | inactive | 
CC#Cc1cc(C)nc(Nc2ccccc2)n1 | inactive | 
Cc1ccc2cc(C)ccc2c1 | inactive | 
O=CCCl | inactive | 
CC(C)(C)c1cc(O)ccc1O | inactive | 
C/C(=N\NC(=O)Nc1cc(F)cc(F)c1)c1ncccc1C(=O)O | inactive | 
O=C(O)c1c(Cl)ccc2cc(Cl)cnc12 | inactive | 
C[C@H](N)C(=O)c1ccccc1 | inactive | 

Structure (SMILES) | Potency | activity, negative = inhibition
C=CCCC#N | inactive | 
CCOC(=O)COc1ccc(Cl)cc1Cl | inactive | 
CN(C)C1CCCCC1 | inactive | 
COc1cccc(C=O)c1 | inactive | 
OP(O)c1ccccc1 | inactive | 
Brc1c(Br)c(Br)c(Br)c(Br)c1Br |  | -5.81% [at 8.39 µM]
O=C(Cl)C(Cl)Cl | inactive | 
O=C(Cl)C(Cl)(Cl)Cl | inactive | 
CC(C)(C1CCC(O)CC1)C1CCC(O)CC1 (stereo not given) | inactive | 
O=c1[nH]c2ccccc2o1 | inactive | 
CCN1CCCC1CNC(=O)C(O)(c1ccccc1)c1ccccc1 (stereo not given) | inactive | 
N#CN | inactive | 
Cc1ccc2c(c1)C1CN(C)CCC1N2 (stereo not given) |  | 51% [at 19 µM]
CC(C)NCC(O)c1ccc([N+](=O)[O-])cc1 (stereo not given) | inactive | 
O=C1CC(=O)NC(=O)N1 | inactive | 
Clc1cc2c(cc1Cl)Oc1cc(Cl)c(Cl)cc1O2 |  | 103% [at 0.349 µM]
Cn1c(N)nc2c3cccnc3ccc21 | inactive | 
CCCCCCC(=O)CCCCCC/C=C/C[C@@H](O)[C@H](O)[C@@](N)(CO)C(=O)O |  | -1.56% [at 19 µM]
CC(Cl)(Cl)Cl | inactive | 
CCOC(=O)Nc1cccc(OC(=O)Nc2ccccc2)c1 | inactive | 

From PubChem BioAssay (Tox21)
